The results in this text go back to ChEMBL document CHEMBL1961873, “Compounds: GSK PKIS; Assays: Nanosyn kinase panel” (2012).

Assay [1] concerns the target Serine/threonine-protein kinase MARK2 (Homo sapiens) (UniProt Q7KZI7). The note with it: at 1 µM.
Assay [2] has as its target PAS domain-containing serine/threonine-protein kinase (Homo sapiens) (UniProt Q96RG2). To be noted: at 0.1 µM.
Assay [3] has the same target. The note with it: at 1 µM.
Assay [4] concerns the target Phosphorylase b kinase gamma catalytic chain, skeletal muscle/heart isoform (Homo sapiens) (UniProt Q16816). The note with it: at 0.1 µM.
Assay [5] has the same target. The note with it: at 1 µM.
The target in assay [6] is T1, Phosphorylase b kinase gamma catalytic chain, liver/testis isoform (Homo sapiens) (UniProt P15735).
T1 sequence (whole entry): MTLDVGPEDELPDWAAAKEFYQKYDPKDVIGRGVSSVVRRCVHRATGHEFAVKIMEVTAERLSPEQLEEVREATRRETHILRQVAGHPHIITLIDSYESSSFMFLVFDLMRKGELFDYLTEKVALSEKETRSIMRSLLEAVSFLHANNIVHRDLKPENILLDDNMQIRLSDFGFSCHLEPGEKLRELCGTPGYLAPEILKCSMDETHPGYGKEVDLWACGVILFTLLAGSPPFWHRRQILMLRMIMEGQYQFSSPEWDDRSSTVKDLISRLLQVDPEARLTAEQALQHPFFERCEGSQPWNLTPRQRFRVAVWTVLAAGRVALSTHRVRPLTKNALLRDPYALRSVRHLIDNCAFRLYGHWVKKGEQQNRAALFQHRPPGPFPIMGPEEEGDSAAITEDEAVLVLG
The note with it: at 0.1 µM.

The target in assay [7] is T1, Phosphorylase b kinase gamma catalytic chain, liver/testis isoform (Homo sapiens). The note with it: at 1 µM.
For assay [8], the target named is Serine/threonine-protein kinase pim-1 (Homo sapiens) (UniProt P11309). The note with it: at 0.1 µM.
The target is the same in assay [9]. The note with it: at 1 µM.
Assay [10] addresses Serine/threonine-protein kinase pim-2 (Homo sapiens) (UniProt Q9P1W9). To be noted: at 0.1 µM.
The target is the same in assay [11]. To be noted: at 1 µM.
Assay [12] concerns the target Serine/threonine-protein kinase pim-3 (Homo sapiens) (UniProt Q86V86). To be noted: at 0.1 µM.
For assay [13] the target is unchanged. To be noted: at 1 µM.
Assay [14] addresses T2, MAP kinase-activated protein kinase 5 (Homo sapiens) (UniProt Q8IW41).
T2 sequence (whole entry): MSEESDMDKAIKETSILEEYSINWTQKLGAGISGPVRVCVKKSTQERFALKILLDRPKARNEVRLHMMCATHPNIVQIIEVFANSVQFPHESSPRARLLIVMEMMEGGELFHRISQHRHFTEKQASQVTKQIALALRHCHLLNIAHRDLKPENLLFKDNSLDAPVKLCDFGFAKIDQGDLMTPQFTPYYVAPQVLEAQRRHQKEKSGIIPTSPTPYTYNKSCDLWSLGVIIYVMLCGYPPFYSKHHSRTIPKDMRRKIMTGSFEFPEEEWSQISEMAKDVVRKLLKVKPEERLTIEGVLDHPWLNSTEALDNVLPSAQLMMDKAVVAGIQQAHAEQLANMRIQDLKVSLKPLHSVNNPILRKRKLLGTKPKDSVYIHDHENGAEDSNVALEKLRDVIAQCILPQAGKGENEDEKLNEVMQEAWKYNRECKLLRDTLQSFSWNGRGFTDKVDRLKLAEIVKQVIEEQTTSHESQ
To be noted: at 0.1 µM.

Assay [15] has as its target T2, MAP kinase-activated protein kinase 5 (Homo sapiens). The note with it: at 1 µM.
Assay [16] deals with Serine/threonine-protein kinase SIK1 (Homo sapiens) (UniProt P57059). The note with it: at 0.1 µM.
Assay [17] has the same target. The note with it: at 1 µM.
Assay [18] concerns the target Serine/threonine-protein kinase SIK2 (Homo sapiens) (UniProt Q9H0K1). To be noted: at 0.1 µM.
Assay [19] shares this target. To be noted: at 1 µM.
For assay [20], the target named is T3, Serine/threonine-protein kinase TBK1 (Homo sapiens) (UniProt Q9UHD2).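 Also: values are the mean TBK1 inhibition, taken from the GSK PKIS screening data.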
T3 sequence (whole entry): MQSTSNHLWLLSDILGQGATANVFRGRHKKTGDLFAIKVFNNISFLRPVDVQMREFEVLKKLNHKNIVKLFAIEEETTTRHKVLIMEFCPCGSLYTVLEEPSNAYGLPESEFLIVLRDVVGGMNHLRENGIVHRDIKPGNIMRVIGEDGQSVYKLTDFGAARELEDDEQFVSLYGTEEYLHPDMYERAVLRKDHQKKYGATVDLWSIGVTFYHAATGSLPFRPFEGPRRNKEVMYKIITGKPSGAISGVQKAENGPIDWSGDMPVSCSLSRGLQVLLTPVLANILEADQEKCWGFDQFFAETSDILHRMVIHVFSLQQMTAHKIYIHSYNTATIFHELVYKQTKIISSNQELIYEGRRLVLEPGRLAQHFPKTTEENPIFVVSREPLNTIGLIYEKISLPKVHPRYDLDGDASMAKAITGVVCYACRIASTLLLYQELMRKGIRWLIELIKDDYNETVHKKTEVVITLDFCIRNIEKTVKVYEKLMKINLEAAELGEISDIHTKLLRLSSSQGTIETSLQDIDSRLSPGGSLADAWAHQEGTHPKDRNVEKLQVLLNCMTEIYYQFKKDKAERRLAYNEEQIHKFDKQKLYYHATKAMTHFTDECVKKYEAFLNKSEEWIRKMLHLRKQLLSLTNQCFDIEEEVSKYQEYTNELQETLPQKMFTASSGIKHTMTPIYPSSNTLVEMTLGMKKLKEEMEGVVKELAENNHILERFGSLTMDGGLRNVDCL
The note with it: at 0.1 µM.

In general, inhibition refers to the relative decrease from the control value, in per cent.

Phosphorylase b kinase gamma catalytic chain, skeletal muscle/heart isoform (Homo sapiens), sequence (Q16816 whole entry, looked up, canonical isoform): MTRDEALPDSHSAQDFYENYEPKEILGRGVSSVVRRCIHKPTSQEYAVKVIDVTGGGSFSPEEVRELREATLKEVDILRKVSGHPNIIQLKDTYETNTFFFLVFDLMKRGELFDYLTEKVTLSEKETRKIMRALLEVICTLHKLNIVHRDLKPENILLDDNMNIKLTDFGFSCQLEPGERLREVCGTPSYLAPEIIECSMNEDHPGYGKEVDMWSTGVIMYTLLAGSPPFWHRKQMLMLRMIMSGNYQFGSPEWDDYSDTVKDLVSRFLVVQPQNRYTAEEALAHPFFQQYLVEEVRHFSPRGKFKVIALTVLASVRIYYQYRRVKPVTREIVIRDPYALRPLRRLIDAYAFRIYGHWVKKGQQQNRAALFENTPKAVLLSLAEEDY
Serine/threonine-protein kinase SIK1 (Homo sapiens), sequence (P57059 whole entry): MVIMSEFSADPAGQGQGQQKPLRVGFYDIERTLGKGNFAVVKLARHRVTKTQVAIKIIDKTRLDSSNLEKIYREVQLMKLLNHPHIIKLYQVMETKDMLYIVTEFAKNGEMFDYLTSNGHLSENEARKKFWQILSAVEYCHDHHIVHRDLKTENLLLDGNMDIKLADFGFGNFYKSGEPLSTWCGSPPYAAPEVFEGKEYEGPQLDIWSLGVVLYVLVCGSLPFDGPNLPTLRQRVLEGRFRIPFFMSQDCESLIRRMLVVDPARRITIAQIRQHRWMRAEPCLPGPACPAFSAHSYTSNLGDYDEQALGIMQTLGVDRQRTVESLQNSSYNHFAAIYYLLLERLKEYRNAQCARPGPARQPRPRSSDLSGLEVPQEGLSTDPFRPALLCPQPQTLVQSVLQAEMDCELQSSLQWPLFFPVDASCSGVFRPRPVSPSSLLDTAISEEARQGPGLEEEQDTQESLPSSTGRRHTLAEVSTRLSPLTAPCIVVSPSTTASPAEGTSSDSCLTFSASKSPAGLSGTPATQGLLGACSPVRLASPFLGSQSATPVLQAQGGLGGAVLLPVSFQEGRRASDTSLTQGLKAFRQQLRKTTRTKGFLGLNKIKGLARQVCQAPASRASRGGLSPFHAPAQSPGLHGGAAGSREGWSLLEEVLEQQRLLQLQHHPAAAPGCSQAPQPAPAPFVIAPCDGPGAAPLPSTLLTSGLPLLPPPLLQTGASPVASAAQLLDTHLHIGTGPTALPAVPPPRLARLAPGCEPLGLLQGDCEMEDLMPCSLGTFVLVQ
PAS domain-containing serine/threonine-protein kinase (Homo sapiens), sequence (Q96RG2 whole entry, the tested form may be a part): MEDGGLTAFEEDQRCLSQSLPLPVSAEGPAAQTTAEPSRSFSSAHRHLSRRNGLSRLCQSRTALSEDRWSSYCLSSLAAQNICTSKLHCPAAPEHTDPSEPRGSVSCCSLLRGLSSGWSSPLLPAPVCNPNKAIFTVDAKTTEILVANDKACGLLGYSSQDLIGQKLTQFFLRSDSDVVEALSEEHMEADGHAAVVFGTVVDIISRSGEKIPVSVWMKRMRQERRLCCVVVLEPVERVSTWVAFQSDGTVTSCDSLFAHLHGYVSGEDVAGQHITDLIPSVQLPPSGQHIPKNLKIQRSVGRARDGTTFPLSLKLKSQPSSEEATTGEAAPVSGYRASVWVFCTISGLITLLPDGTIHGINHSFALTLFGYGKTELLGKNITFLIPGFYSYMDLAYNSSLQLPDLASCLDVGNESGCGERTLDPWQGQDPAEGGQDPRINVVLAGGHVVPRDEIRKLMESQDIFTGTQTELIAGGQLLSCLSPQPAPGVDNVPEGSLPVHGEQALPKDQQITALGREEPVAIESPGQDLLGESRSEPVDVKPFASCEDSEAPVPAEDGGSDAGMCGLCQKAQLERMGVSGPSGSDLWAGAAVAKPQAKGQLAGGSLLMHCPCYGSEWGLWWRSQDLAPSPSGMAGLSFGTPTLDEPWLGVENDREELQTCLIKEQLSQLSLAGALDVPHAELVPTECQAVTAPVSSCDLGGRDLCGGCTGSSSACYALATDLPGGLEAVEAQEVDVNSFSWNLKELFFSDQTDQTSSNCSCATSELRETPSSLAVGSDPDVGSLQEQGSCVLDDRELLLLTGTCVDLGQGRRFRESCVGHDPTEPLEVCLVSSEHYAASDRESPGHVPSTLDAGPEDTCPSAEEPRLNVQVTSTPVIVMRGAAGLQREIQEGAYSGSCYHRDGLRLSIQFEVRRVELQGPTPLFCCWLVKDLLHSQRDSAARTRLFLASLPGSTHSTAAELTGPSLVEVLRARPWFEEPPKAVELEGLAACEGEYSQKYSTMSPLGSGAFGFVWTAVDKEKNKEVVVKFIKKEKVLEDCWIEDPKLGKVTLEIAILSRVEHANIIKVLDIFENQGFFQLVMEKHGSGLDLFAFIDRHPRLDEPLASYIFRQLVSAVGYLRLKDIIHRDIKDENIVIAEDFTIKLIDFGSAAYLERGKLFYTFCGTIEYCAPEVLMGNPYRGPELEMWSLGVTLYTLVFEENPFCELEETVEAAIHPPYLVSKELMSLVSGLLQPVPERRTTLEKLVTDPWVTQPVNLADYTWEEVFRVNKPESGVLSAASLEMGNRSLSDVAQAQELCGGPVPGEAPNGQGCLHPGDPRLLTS
Serine/threonine-protein kinase pim-1 (Homo sapiens), sequence (P11309 whole entry, looked up): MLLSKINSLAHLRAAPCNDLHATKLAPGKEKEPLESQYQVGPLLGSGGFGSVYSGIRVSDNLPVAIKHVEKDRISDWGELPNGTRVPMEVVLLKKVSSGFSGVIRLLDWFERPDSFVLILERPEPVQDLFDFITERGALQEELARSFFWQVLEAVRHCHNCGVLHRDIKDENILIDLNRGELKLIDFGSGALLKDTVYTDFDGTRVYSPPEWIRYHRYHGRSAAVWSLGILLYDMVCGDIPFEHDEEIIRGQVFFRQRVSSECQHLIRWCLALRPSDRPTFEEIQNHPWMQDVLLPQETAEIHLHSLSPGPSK
Serine/threonine-protein kinase MARK2 (Homo sapiens), sequence (Q7KZI7 whole entry, the tested form may be a part): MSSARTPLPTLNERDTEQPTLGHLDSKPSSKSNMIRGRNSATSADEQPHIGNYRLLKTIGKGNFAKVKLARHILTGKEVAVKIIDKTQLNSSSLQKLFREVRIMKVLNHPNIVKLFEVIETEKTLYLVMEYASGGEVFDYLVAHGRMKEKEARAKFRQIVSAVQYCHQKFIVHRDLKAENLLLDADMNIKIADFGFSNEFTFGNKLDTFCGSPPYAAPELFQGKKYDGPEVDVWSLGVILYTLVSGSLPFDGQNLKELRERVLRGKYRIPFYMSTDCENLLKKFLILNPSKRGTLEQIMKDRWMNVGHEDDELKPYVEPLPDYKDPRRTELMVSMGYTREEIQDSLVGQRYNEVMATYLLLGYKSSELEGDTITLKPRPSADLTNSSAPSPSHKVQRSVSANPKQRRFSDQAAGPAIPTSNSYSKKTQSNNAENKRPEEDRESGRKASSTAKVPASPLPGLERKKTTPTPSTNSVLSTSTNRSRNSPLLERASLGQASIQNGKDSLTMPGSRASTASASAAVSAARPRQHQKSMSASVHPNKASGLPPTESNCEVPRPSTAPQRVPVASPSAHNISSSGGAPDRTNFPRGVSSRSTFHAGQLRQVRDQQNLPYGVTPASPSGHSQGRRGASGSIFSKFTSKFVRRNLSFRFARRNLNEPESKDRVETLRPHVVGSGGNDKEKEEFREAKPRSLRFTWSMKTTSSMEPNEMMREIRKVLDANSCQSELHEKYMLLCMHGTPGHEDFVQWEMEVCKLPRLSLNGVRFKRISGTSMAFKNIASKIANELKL
Serine/threonine-protein kinase pim-2 (Homo sapiens), sequence (Q9P1W9 whole entry, looked up): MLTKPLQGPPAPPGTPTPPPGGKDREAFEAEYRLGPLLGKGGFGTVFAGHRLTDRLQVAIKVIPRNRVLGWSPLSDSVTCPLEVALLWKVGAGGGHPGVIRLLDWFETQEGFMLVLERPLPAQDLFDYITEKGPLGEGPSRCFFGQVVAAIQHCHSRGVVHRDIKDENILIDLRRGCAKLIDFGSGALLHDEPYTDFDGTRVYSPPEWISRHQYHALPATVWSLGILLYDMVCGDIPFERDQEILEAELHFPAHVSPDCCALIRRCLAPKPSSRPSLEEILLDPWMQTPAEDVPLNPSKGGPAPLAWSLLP

As to `CCn1c(-c2nonc2N)nc2c(C#CCN)ncc(OCCCN)c21`, the inhibition in assay [1] was 10.1%; in assay [2] it was 1.4%; in assay [3], 16.9%; in assay [4], 3.15%; in [5], 5.73%; in assay [6], -1.7%. The inhibition in [7] was 4.75%; in assay [8], 4.76%; in assay [9], 36%; in assay [10], 3.26%; in [11], 5.54%; in assay [12] it was 9.18%. Also, the inhibition was 33% in assay [13]; -1.32% in assay [14]; 1.09% in assay [15]; -4.16% in assay [16]; -7.22% in assay [17]; -2.87% in assay [18]. Moreover, the inhibition was -1.04% in [19] and -0.18% in assay [20].

On to `CCn1c(-c2nonc2N)nc2c(C#CC(C)(C)O)ncc(OC[C@@H]3CCCN3)c21`, for which the inhibition in [1] was 51.9%; in assay [2], 0.57%; in assay [3] it was 7.61%; in assay [4] it was 1.02%; in [5] it was 2.21%; in assay [6], 1.45%. Further, the inhibition amounted to 1.65% in [7]; 1.6% in assay [8]; 7.63% in assay [9]; 1.1% in assay [10]; 7.09% in assay [11]; 1.81% in assay [12]. Besides, the inhibition is 10.1% in assay [13]; 0.11% in assay [14]; 0.32% in assay [15]; 1.03% in assay [16]; 4.19% in [17]; -4.09% in assay [18]. Also, the inhibition in [19] was determined as 6.59%; in assay [20], 5.1%.

Regarding `NC(=O)c1sc(-n2cnc3cc(C(F)(F)F)ccc32)cc1OCc1ccccc1Br`, the inhibition stood at 2.11% in [1]; 1.33% in [2]; 0.96% in [3]; 0.3% in assay [4]; 5.87% in [5]; 2.5% in assay [6]. For the same compound, the inhibition is 3.01% in [7]; 1.18% in assay [8]; 1.5% in [9]; -0.35% in assay [10]; 1.16% in assay [11]; 1.55% in [12]. Also, the inhibition is 2.84% in assay [13]; 0.86% in [14]; 0.76% in assay [15]; 6.45% in [16]; 1.7% in assay [17]; -0.18% in [18]. Moreover, the inhibition is 3.79% in assay [19] and 0.98% in assay [20].

On to `COc1cc2c(cc1Nc1nc(Nc3ccsc3C(N)=O)c3cc[nH]c3n1)N(C(=O)CN(C)C)CCC2`, for which the inhibition in [1] was 5.44%; in assay [2] it was 0.93%; in [3], 1.03%; in [4], 8.54%; in [5], 41.3%; in assay [6] it was -0.5%. In addition, the inhibition in [7] is -0.53%; in assay [8], 31.3%; in [9], 79.8%; in assay [10] it was 0.47%; in assay [11], 3.29%; in [12], 6.22%. Besides, the inhibition is 38.3% in assay [13]; 1.1% in assay [14]; 1.23% in assay [15]; -0.68% in [16]; -0.04% in [17]; -2.92% in [18]. Besides, the inhibition in assay [19] was 5.93%; in [20], 9.46%.

For `CCn1c(-c2nonc2N)nc2c(C#CC(C)(C)O)nc(O[C@@H](CN)c3ccccc3)cc21`, the inhibition in [1] was 90.5%; in assay [2], 0.53%; in assay [3], 15.9%; in assay [4] it was 1.61%; in assay [5], 12.3%; in assay [6], -3.09%. The inhibition in [7] is -0.93%; in [8], 4.64%; in [9], 35.2%; in [10], 2.45%; in assay [11], 20.6%; in assay [12], 4.66%. Further, the inhibition in [13] is 39%; in [14] it was -0.85%; in assay [15], -1.11%; in assay [16], -0.97%; in assay [17] it was 8.3%; in [18], -0.81%. Besides, the figures for the inhibition in [19] and in assay [20] were 14.8% and 20.9%, respectively.

Regarding `NS(=O)(=O)c1ccc(-c2ccc3c(NC(=O)C4CC4)n[nH]c3c2)cc1`, the inhibition is 2.59% in assay [1]; 0.57% in assay [2]; -1.27% in assay [3]; -3.09% in [4]; 3.54% in assay [5]; 2.77% in assay [6]. The inhibition is 0% in assay [7]; 1.16% in assay [8]; 0.95% in [9]; -0.15% in [10]; 0.28% in assay [11]; -0.26% in [12]. For the same compound, the inhibition in [13] was -1.81%; in assay [14] it was 0.51%; in [15], 0.89%; in assay [16] it was 5.15%; in [17], 3.27%; in assay [18] it was 1.79%. In addition, the inhibition is 8.87% in assay [19] and 5.3% in [20].

With `NS(=O)(=O)c1ccc(N/C=C2\C(=O)Nc3ccc4ncsc4c32)cc1`, the inhibition in assay [1] was 34.6%; in [2] it was -0.28%; in assay [3] it was 0.4%; in [4] it was 15.2%; in assay [5], 47.6%; in assay [6], 7.45%. Also, the inhibition in assay [7] is 19.8%; in assay [8] it was 1.16%; in assay [9], 4.82%; in [10] it was 0.27%; in assay [11] it was 1.21%; in [12], 0.54%. The inhibition came to 4.12% in assay [13]; 2.27% in [14]; 7.16% in assay [15]; 2.12% in [16]; 21% in assay [17]; 9% in assay [18]. In addition, the figures for the inhibition in assay [19] and in [20] were 25.8% and 10.7%, respectively.
